Here are results for nine compounds from PubChem BioAssay (NCI).

Among the test systems are RPMI-8226 leukemia; OVCAR-8 ovarian; OVCAR-5 ovarian; SK-OV-3 ovarian; IGROV1 ovarian; OVCAR-3 ovarian; HS 578T breast; NCI/ADR-RES ovarian; T-47D breast; BT-549 breast; MDA-MB-435 melanoma; SW-620 colon; MCF7 breast; HCT-116 colon; HCC-2998 colon; KM12 colon.
Common to all, as to assay: NCI-60 one-dose screen, 48 h (100 = growth as untreated, 0 = no growth, -100 = all killed)
What all share (conditions): 10 µM unless noted

This is part of a sample that, as a whole, favours compounds with a hit. Of some 83,000 tested, about 20% had one in any assay.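 Single-concentration screen, 48 h exposure, 96-well plates. Endpoint: percent growth. Below 10 = active.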 A number with no mark means an inactive call. Activity calls are given as the source filed them.

Take `Cn1c(N)c(N=O)c(=O)[nH]c1=O`: the growth was 83.9% in the experiment with RPMI-8226 leukemia; 104% with OVCAR-8 ovarian; 106% in the experiment on OVCAR-5 ovarian; 115% in the experiment with SK-OV-3 ovarian; 107% in the experiment on IGROV1 ovarian; 112% in the experiment with OVCAR-3 ovarian. Besides, the growth is 99.8% in the experiment on HS 578T breast; 103% in the experiment on NCI/ADR-RES ovarian; 98% with T-47D breast; 93.5% in the experiment with BT-549 breast; 108% with MDA-MB-435 melanoma; 107% in the experiment on SW-620 colon. The growth with MCF7 breast is 106%; with HCT-116 colon, 104%; in the experiment on HCC-2998 colon, 118%; in the experiment with KM12 colon, 99%.
`S=C(Nc1ccc(C2=NCCN2)cc1)Nc1ccc(C2=NCCN2)cc1`: the growth with RPMI-8226 leukemia is 94.4%; with OVCAR-8 ovarian it was 96.2%; in the experiment on OVCAR-5 ovarian, 97.7%; with SK-OV-3 ovarian it was 108%; in the experiment with IGROV1 ovarian, 108%; with OVCAR-3 ovarian, 110%. Also, the growth in the experiment on HS 578T breast was 110%; in the experiment with NCI/ADR-RES ovarian it was 93.2%; in the experiment with T-47D breast, 83.2%; with BT-549 breast, 87.9%; in the experiment on MDA-MB-435 melanoma, 102%; with SW-620 colon it was 107%. In addition, the growth was 103% in the experiment with MCF7 breast, 107% in the experiment with HCT-116 colon, 104% in the experiment on HCC-2998 colon and 101% in the experiment with KM12 colon.
For the compound `O=C(Nc1ccccc1Cl)c1cnc2ccc(C3CCNCC3)cn12`, the growth is 108% in the experiment on RPMI-8226 leukemia; 65.5% with OVCAR-8 ovarian; 30.8% in the experiment with OVCAR-5 ovarian; 40.3% in the experiment with SK-OV-3 ovarian; -50.5% (active) in the experiment on IGROV1 ovarian; 62.2% with OVCAR-3 ovarian. For the same compound, the growth with HS 578T breast was 9.47% (active); in the experiment on NCI/ADR-RES ovarian it was 90.5%; in the experiment on T-47D breast, 51.8%; in the experiment on BT-549 breast it was 97.8%; in the experiment on MDA-MB-435 melanoma it was 86%; in the experiment with SW-620 colon it was 96.6%. In addition, the growth was 83.6% in the experiment on MCF7 breast, 58.2% in the experiment with HCT-116 colon, 123% with HCC-2998 colon and 110% with KM12 colon.
On to `O=C(CSc1nnc(Nc2ccccc2)s1)NCCc1ccc(F)cc1`, for which the growth is 145% with RPMI-8226 leukemia; 117% with OVCAR-8 ovarian; 92.9% with OVCAR-5 ovarian; 113% in the experiment on SK-OV-3 ovarian; -2.38% (active) in the experiment with IGROV1 ovarian; 113% with OVCAR-3 ovarian. The growth in the experiment on HS 578T breast was 119%; with NCI/ADR-RES ovarian it was 99.3%; in the experiment with T-47D breast, 94.8%; in the experiment on BT-549 breast it was 109%; with MDA-MB-435 melanoma, 101%; in the experiment with SW-620 colon it was 103%. Besides, the growth in the experiment on MCF7 breast is 109%; with HCT-116 colon it was 99.8%; in the experiment on HCC-2998 colon, 99.3%; in the experiment with KM12 colon, 111%.
For `O=C(Nc1ccc(C2=NCCCN2)cc1)Nc1ccc(C2=NCCCN2)cc1`, the growth in the experiment with RPMI-8226 leukemia is 53.2%; in the experiment on OVCAR-8 ovarian, 89%; in the experiment with OVCAR-5 ovarian it was 101%; with SK-OV-3 ovarian, 110%; in the experiment with IGROV1 ovarian, 110%; in the experiment on OVCAR-3 ovarian, 99.4%. Besides, the growth in the experiment on HS 578T breast was 79.5%; in the experiment with NCI/ADR-RES ovarian, 94.4%; in the experiment on T-47D breast it was 73.6%; with BT-549 breast, 100%; in the experiment on MDA-MB-435 melanoma, 95.3%; with SW-620 colon, 99.4%. The growth was 94% in the experiment with MCF7 breast, 67.4% in the experiment on HCT-116 colon, 117% with HCC-2998 colon and 100% in the experiment with KM12 colon.
`COc1ccc2c(c1)nc(N)c1c3ccccc3cn21`: the growth with RPMI-8226 leukemia was 80.3%; in the experiment on OVCAR-8 ovarian it was 87.8%; in the experiment with OVCAR-5 ovarian it was 113%; in the experiment on SK-OV-3 ovarian it was 85.6%; in the experiment with IGROV1 ovarian, 73.1%; in the experiment on OVCAR-3 ovarian, 79.3%. Besides, the growth in the experiment with NCI/ADR-RES ovarian was 69.1%; in the experiment on BT-549 breast, 88.4%; with MDA-MB-435 melanoma it was 2.56% (active); in the experiment on SW-620 colon it was 56.8%; in the experiment on MCF7 breast, 44.8%; in the experiment with HCT-116 colon, 59.1%. The growth in the experiment with HCC-2998 colon was 103%; with KM12 colon it was 63%.
Consider `CCOC(=O)c1c(NC(=O)C2CCCCC2C(=O)O)sc2c1CCCC2` (stereo unspecified), for which the growth with RPMI-8226 leukemia is 105%; with OVCAR-8 ovarian, 96.7%; in the experiment on OVCAR-5 ovarian, 106%; in the experiment with SK-OV-3 ovarian it was 97.9%; with IGROV1 ovarian, 105%; in the experiment on OVCAR-3 ovarian, 106%. Besides, the growth was 103% in the experiment with HS 578T breast; 106% in the experiment with NCI/ADR-RES ovarian; 103% with T-47D breast; 102% with BT-549 breast; 97.4% in the experiment with MDA-MB-435 melanoma; 101% with SW-620 colon. In addition, the growth with MCF7 breast is 98.1%; in the experiment with HCT-116 colon it was 109%; in the experiment with HCC-2998 colon it was 110%; in the experiment on KM12 colon, 109%.
With `CC(C)(C)c1ccc(C(O)CCCN2CCC(C(O)(c3ccccc3)c3ccccc3)CC2)cc1` (stereo unspecified), the growth in the experiment on RPMI-8226 leukemia is -38.8% (active); in the experiment on OVCAR-8 ovarian, -38.5% (active); in the experiment on OVCAR-5 ovarian, -20.7% (active); with SK-OV-3 ovarian it was -48.9% (active); in the experiment with IGROV1 ovarian it was 34.7%; in the experiment with OVCAR-3 ovarian it was -83.9% (active). For the same compound, the growth is -45.3% (active) with HS 578T breast; -46.6% (active) in the experiment with NCI/ADR-RES ovarian; -69.3% (active) in the experiment with T-47D breast; 42.1% in the experiment with BT-549 breast; -93.2% (active) with MDA-MB-435 melanoma; -77.1% (active) in the experiment with SW-620 colon. Besides, the growth with HCT-116 colon was -100% (active); with HCC-2998 colon, -90.1% (active); with KM12 colon, -73.5% (active).
For the compound `CCN1C[C@@H](C)n2c(c(O)c3c(=O)n(Cc4ccc(F)c(Cl)c4)nc(C(=O)NC)c32)C1=O`, the growth in the experiment with RPMI-8226 leukemia is 19.4%; in the experiment with OVCAR-8 ovarian it was 22%; with OVCAR-5 ovarian, 88.6%; in the experiment on SK-OV-3 ovarian it was 43.5%; in the experiment on IGROV1 ovarian it was 28.7%; in the experiment on OVCAR-3 ovarian, 38.1%. Moreover, the growth in the experiment on HS 578T breast was 16.7%; in the experiment on NCI/ADR-RES ovarian, 15.3%; with T-47D breast, 27%; in the experiment on BT-549 breast it was 9.6% (active); in the experiment with MDA-MB-435 melanoma, 27.4%; with SW-620 colon, 21.1%. In addition, the growth in the experiment on MCF7 breast was 53.6%; in the experiment with HCT-116 colon, 16.3%; in the experiment with HCC-2998 colon, 14.7%; in the experiment on KM12 colon, 21%.
